Out of some 59,000 compounds screened, about 6,200 (11%) were called active. Another 9% or so got no clear call; they are omitted. Rule as the data show it: active = max dye-equivalent concentration above about 10 nM; inconclusive = mostly about 1.1 nM to 9.6 nM; inactive = weaker than that. Shown is part of a subset that was picked to be rich in actives.

The assay is described as follows: qHTS Assay for Spectroscopic Profiling in 4-MU Spectral Region. Conditions: compound autofluorescence, 340/450 nm, 4-MU equivalents; hits give high values. Put shortly:
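Intrinsic fluorescence at 340/450 nm (ex/em) was read after 15 min at room temperature in pH 8.0, 100 mM Tris. Each compound concentration expressed as 4-MU-equivalent concentration from a six-point 4-MU standard series on each plate.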
A general note: In qHTS, concentration-response curves come from the screen itself.
Consider `NC(=O)CSc1c[nH]c2ccccc12`, for which the max dye-equivalent concentration result is “inactive”.
For the compound `FC(F)Oc1ccccc1C1CC(c2ccc(Br)s2)Nc2ncnn21` (stereo unspecified), the max dye-equivalent concentration entry was “inactive”.
The entry for `O=C(Nc1ccon1)c1sc2ccccc2c1Cl` is “inactive”.
Take `COc1ccccc1-c1c(C)nn2c(C)c(C(C)=O)cnc12`: the max dye-equivalent concentration result is “inactive”.
With `COc1cc2cc(CN(CCN3CCCC3)C(=O)Nc3ccccc3Cl)c(=O)[nH]c2cc1OC`, the max dye-equivalent concentration is 250 nM (active).
On to `COc1ccc(C(c2nnnn2Cc2cccs2)N2CCN(c3ccccc3)CC2)cc1OC` (stereo unspecified), for which the max dye-equivalent concentration result is “inactive”.
For the compound `O=C(C1CCCO1)N1CCC(c2nc3ccccc3[nH]2)CC1` (stereo unspecified), the max dye-equivalent concentration entry is “inactive”.
Consider `CC1CCCN(c2ccc(C(=O)NCCc3ccccc3)cn2)C1` (stereo unspecified), for which the max dye-equivalent concentration entry was “inactive”.
As for `COc1ccccc1NC(=O)C1=C(C)Nc2nnnn2C1c1cccc(Br)c1` (stereo unspecified), the max dye-equivalent concentration result was “inactive”.
`Nc1ccc2c3c(cccc13)C(=O)NC2=O`: the max dye-equivalent concentration result was “inactive”.
The entry for `COc1ccc(Oc2ncc3nc(C)c(=O)n(-c4ccccc4)c3n2)cc1` is “inactive”.
Turning to `Cc1cccn2c(=O)c3cc(C#N)c(=NC(=O)c4cccnc4)n(CC4CCCO4)c3nc12` (stereo unspecified), the max dye-equivalent concentration was 3400 nM (active).
Next, `Cc1cccc(-n2c(N)c(C(=O)N3CCN(C)CC3)sc2=S)c1`: “inactive”; `COc1cc(NC(=O)N2CCOCC2)cc(OC)c1`: “inactive”; `Cc1cccc(Cn2c(SCCO)nc3c2c(=O)n(C)c(=O)n3C)c1`: “inactive”.
Next, `CCn1ccnc1C[C@@H]1COc2ccccc2O1`: “inactive”.
On to `Cc1nc2cnc(N3CCN(C)CC3)nc2n(CCC#N)c1=O`, for which the max dye-equivalent concentration entry was “inactive”.
The entry for `Cc1cc(C)nc(N(C#N)CC(=O)Nc2ccccc2)n1` is “inactive”.
`COc1ccc2nc(N3CCCC(O)C3)c(C#N)cc2c1` (stereo unspecified): the max dye-equivalent concentration was 170 nM (active).
The entry for `Cc1ccccc1NC(=O)c1cc(S(=O)(=O)N2CCOCC2)cs1` is “inactive”; for `Cn1c(=O)c2c(nc(OCc3cccnc3)n2Cc2ccccc2)n(C)c1=O` it is “inactive”.
Take `Cc1cc(C(=O)NCCCc2ccccc2)no1`: the max dye-equivalent concentration result was “inactive”.
Take `CCOC(=O)c1[nH]c2ccc(C)cc2c1N=C(C)N(C)C`: the max dye-equivalent concentration was 31 nM (active).
Next, `O=C(CCC(=O)N1CCN(S(=O)(=O)c2ccccc2)CC1)NC1CCCc2ccccc21` (stereo unspecified): “inactive”.
Consider `COc1ccc(S(=O)(=O)N2CCN(c3ncnc4c(-c5ccccc5)nsc34)CC2)cc1`, for which the max dye-equivalent concentration is 88 nM (active).
Next, `COc1ccc(OC)c(NC(=O)CN2CCN(C(=O)c3ccco3)CC2)c1`: “inactive”.
The entry for `Cc1nn(-c2ccccc2)c(C)c1C(=O)OCC(=O)NC(=O)NC1CCCCC1` is “inactive”.
On to `CC(C)NS(=O)(=O)c1ccc(CCC(=O)N2CCOCC2)cc1`, for which the max dye-equivalent concentration result is “inactive”.
On to `CC(C)(CSc1nncn1/N=C/c1ccco1)NS(=O)(=O)c1ccc(Cl)cc1`, for which the max dye-equivalent concentration result is “inactive”.
Next, `COC(=O)c1ccc(N(CC(=O)NC2CCCC2)C(=O)CNC(=O)c2ccco2)cc1`: “inactive”; `c1ccc2c(CNn3cnnc3)cccc2c1`: “inactive”.
Next, `O=c1c(CCc2ccccc2)nc2cncnc2n1C1CC1`: “inactive”; `CCOC(=O)N1CCC(NC(=O)CCc2cn(C)c3ccccc23)CC1`: 380 nM (active).
Consider `Cc1ccc(OCC(=O)Nc2ccc(-c3nnc(-c4ccco4)o3)cc2)cc1`, for which the max dye-equivalent concentration result is “inactive”.
The figure for `CNC(=O)c1cc2c(ccc3ccccc32)oc1=N` is 9900 nM (active); for `CCN1C(=O)C(C(=O)NC(C)c2ccccc2)C2CC1(C)Oc1ccccc12` (stereo unspecified) it is “inactive”.
The entry for `CNC(=O)NCCN1CCCC1=O` is “inactive”; for `Cc1[nH]c(N)nc(=S)c1CCCNc1ccccc1` it is “inactive”.
With `O=C(Nc1cnn(Cc2ccc(Cl)cc2)c1)C1CCCC1`, the max dye-equivalent concentration result is “inactive”.
Next, `O=C(COc1ccccc1)N1CCc2ccccc2C1`: “inactive”; `CC(=O)c1c(N2CCOCC2)nc(=S)n(-c2cc(C)ccc2C)c1C`: “inactive”.
The entry for `c1ccc(CCN2CN=C(Nc3nc4ccccc4o3)NC2)cc1` is “inactive”; for `c1ccc(CCc2nc(-c3ccncc3)no2)cc1` it is “inactive”; for `COc1ccc(CC(=O)Nc2nc3n(n2)C(c2ccccc2)CC(=O)N3)cc1OC` (stereo unspecified) it is “inactive”.
As for `COC(=O)CCSc1nccn1Cc1ccccc1`, the max dye-equivalent concentration entry is “inactive”.
Next, `O=c1cnc2cnc(Nc3ccccc3)nc2n1Cc1ccc(F)cc1`: “inactive”; `CCOC(=O)c1c(NC(=O)c2cccs2)sc(C)c1C`: 190 nM (active); `C=C(Br)Cn1c(CCCC)nc2ccccc21`: “inactive”.
Next, `O=C(Nc1ccc2c(c1)nc1n2CCCCC1)c1cc(S(=O)(=O)N2CCOCC2)ccc1Cl`: “inactive”; `Cc1ccc(C(c2nnnn2CS(=O)(=O)c2ccc(C)cc2)N2CCC(C(N)=O)CC2)cc1` (stereo unspecified): “inactive”.
As for `Cc1cc(C)c2c(n1)nn1c(-n3ccnc3)cc(C)nc21`, the max dye-equivalent concentration is 240 nM (active).
Next, `CC(C)CCNC(=O)C1CCCN(S(=O)(=O)c2ccc(F)cc2)C1` (stereo unspecified): “inactive”.
Take `Cn1c(CC(=O)Nc2ccccc2)nnc1SCC(=O)c1ccccc1`: the max dye-equivalent concentration entry is “inactive”.
On to `COC(=O)Nc1ncc(CN2C(=O)c3ccccc3C2=O)s1`, for which the max dye-equivalent concentration result is “inactive”.
The entry for `c1ccc(-c2cc(-c3nnc4sc(-c5ccccn5)nn34)[nH]n2)cc1` is “inactive”; for `CC1(C)Oc2ccc(C(=O)N3CCOCC3)cc2N(CC(=O)Nc2ccccc2)C1=O` it is “inactive”.
